Bioassay records deposited in PubChem by National Center for Advancing Translational Sciences (NCATS).
Shown are actives, neighbours in structure and some others; about 2.9% of the full set was active somewhere.
KDM5B inh = inhibitors of human KDM5B histone demethylase | Potency, µM (series often up to 57.7 µM), usual class: inhibitors | 220,000 tested, 2.6% active | AID 1347165 | KDM5B demethylase, FDH-coupled NADH fluorescence (FDH is formaldehyde dehydrogenase) | Q9UGL1; also: potency is read from the fitted curve at half-maximal effect; 0% is about no effect; nearly all actives have a fitted effect of over 70% in size
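Here, H3K4me3 peptide (12.5 µM in substrate mix) is demethylated by KDM5BΔAP, 200 nM final, after 10 min compound exposure. Formaldehyde product is coupled through FDH (0.25 U/mL in mix) to NADH fluorescence; 30-min ΔRFU feeds dose-response curves.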
IP6K1 inh = blocks human inositol hexakisphosphate kinase 1; IP6K1 kinase, ADP-Glo luminescence, 2 h; stronger effect = lower value; activity change, % (series mostly up to about 58 µM); 140,000 tested, 0.81% active; Q92551; in the data active = activity change below about -25%; also: % is scaled to controls: 0 for no effect and ±100 for the full control effect
Target sequence (Q92551 whole entry, looked up): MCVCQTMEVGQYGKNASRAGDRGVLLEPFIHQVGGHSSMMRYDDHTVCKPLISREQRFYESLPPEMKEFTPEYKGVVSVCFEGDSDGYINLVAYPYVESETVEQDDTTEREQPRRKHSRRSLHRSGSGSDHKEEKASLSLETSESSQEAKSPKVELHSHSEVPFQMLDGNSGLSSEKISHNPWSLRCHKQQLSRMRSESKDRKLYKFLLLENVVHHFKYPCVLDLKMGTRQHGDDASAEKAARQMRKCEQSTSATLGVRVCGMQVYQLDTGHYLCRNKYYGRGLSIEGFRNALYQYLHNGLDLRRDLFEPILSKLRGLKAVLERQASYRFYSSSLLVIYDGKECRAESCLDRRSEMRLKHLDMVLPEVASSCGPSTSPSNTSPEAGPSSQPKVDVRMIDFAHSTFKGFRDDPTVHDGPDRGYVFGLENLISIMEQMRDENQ
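ADP-Glo luminescence measures ADP made by human IP6K1 during a 2 h RT reaction with ATP/IP6 (mix at 1.3 mM/130 uM); top library doses 57.5 and 19.1 uM final.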
SNCA expr inhib = SNCA gene expression inhibition | HEK-293 SNCA-luciferase knock-in, luminescence, 24 h | Potency, µM (titrated, usually from 57.2 µM), without a hit: at the top dose activity change, negative = inhibition, most hits filed as inhibitors | 140,000 tested, 0.17% active | AID 1671194;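 also: potency is read from the fitted curve at half-maximal effect; plate controls were DMSO cells for no effect and cell-free wells for full effect; nearly all actives have a fitted effect of over 45% in size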
HEK293 viab = cell viability loss counter-screen; HEK-293-SNCA-luc viability, GF-AFC fluorescence, 24 h; Potency, µM (series often up to 57.1 µM), for the others: at the highest dose activity change, negative = cytotoxicity, most hits filed as cytotoxic; 150,000 tested, 0.12% active; AID 1671193;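 also: potency is read from the fitted curve at half-maximal effect; 0% = DMSO-treated cells and -100% = medium-only wells without cells; nearly all actives have a fitted effect of over 30% in size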
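HEK-293-SNCA-luc cells (1500/well) plated 24 h, then exposed 24 h to a dilution series; GF-AFC added 30 min at 37C, fluorescence 405/540 nm; normalised to medium-only and DMSO wells, Hill fit.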
IP6K1 conf = confirmation of human IP6K1 inhibitors | AID 1645852 | recombinant IP6K1 kinase, ADP-Glo luminescence, 2 h | 1,200 tested, 13% active | Potency, µM (highest dose often 49 µM), for inactives: top-dose activity change, negative = inhibition, usual class: inhibitors | shares compounds with IP6K1 inh; also: potency is read from the fitted curve at half-maximal effect; % is scaled to controls: 0 for no effect and ±100 for the full control effect; nearly all actives have a fitted effect of over 65% in size
* hit, by the source's call; i = inactive; ? = inconclusive; . = no result given; [ ] = remark or other dose. Unless noted, calls follow the shape of the dose curve; as a rule, active = well fitted curve in the direction sought with a large enough effect; inconclusive = small, poorly fitted or top-dose-only effect, or another doubt; inactive = no such curve, though single readings can be large; an effect the other way counts as inactive or inconclusive.

SMILES	KDM5B inh	IP6K1 inh	SNCA expr inhib	HEK293 viab	IP6K1 conf
Cc1ccc(-c2ccccc2CN2CCC(C(=O)NCC3CC3)CC2)cc1Cl	.	0	.	.	.
Cc1[nH]c(/C=C2\C(=O)Nc3ccc(S(=O)(=O)N(C)c4cccc(Cl)c4)cc32)c(C)c1C(=O)N1CCN(C)CC1	.	15	.	-30%	.
CCOc1cccc(-c2nc3ccccc3c(=O)o2)c1	i	-29*	94%	8%	?
Cc1ccccc1CNC(=O)c1sc2ncnc(N(C)C3CCCCC3)c2c1C	?	-28*	3%	-5%	-17%
Cc1ccc(CSc2oc(-c3ccco3)nc2S(=O)(=O)c2ccc(Br)cc2)cc1	?	-32*	-23%	?	-5%
Fc1ccc(-c2ccc3ncc(Nc4ccc5c(c4)OCO5)n3n2)cc1	i	-35*	3%[87.6 µM]	-25%[87.6 µM]	?
Cn1cncc1C(N)(c1ccc(Cl)cc1)c1ccc2c(c1)c(-c1cccc(Cl)c1)cc(=O)n2C (stereo not drawn)	.	-26*	.	9.5µM*	?
COc1cc(C(C)C)c(Oc2cnc(N)nc2N)cc1I	.	-29*	.	2%	?
O=C(O)c1cccc(CN2C(=O)/C(=C(\c3ccccc3)c3ccc(Cl)cc3)c3ccccc32)c1	.	-26*	.	-25%	21µM*
COc1ccnc(-c2nnc3ccc(N(C)c4ccccc4)nn23)c1	i	-39*	?	?	?
Cc1ccc(N2CC(NC(=O)c3ccco3)CC2=O)cc1C (stereo not drawn)	i	-25*	0%	-2%	-10%
COc1cc(F)ccc1CNCc1cccnc1N1CCOCC1	?	-8	-4%	1%	.
CC(=O)N1Cc2ccccc2CC2(CCCN2CC2CCCC2)C1 (stereo not drawn)	?	-11	19%	-19%	.
Cc1ccc(-c2cnc(CCC(=O)Nc3nc4ccccc4s3)o2)cc1C	i	.	.	.	.
Cc1cc(C)n(CCC(=O)N2CCCC(c3nnnn3-c3ccccc3)C2)n1 (stereo not drawn)	.	7	24%	3%	.
CCc1nc2c(NS(=O)(=O)c3cccnc3)cccn2n1	i	26	-5%	1%	.
Cc1ccc(-c2nnc3ccc(Nc4cccc(N(C)C)c4)nn23)nc1	?	-25*	3%[87.6 µM]	-9%[87.6 µM]	-11%
O=C1Nc2ccc(-c3ccsc3)cc2C(=O)N2C[C@@H](NS(=O)(=O)c3ccc(F)cc3)C[C@@H]12	?	-5	-11%	-5%	.
O=C(Cn1ccn2nc(-c3ccc(F)cc3)c(CO)c2c1=O)NCc1ccc(F)cc1F	i	3	-2%	6%	.
Cc1cc(NC(=O)Nc2ccc(F)c(F)c2)n(-c2ccccc2)n1	.	4	.	-11%	.
O=C(COc1cc2oc(=O)cc(-c3ccccc3)c2cc1Cl)NCc1cccs1	i	.	.	.	.
CC(=O)NC[C@H]1Cn2c(-c3ccc4c(c3)OCCO4)cnc2CO1	?	11	23%[87.6 µM]	1%[87.6 µM]	.
CCOC(=O)c1cc2c(=O)n3ccccc3nc2n(Cc2ccco2)c1=NC(=O)c1cccc(F)c1	?	-39*	10%	?	-4%
Cc1ccc(CNc2oc(-c3ccc(COc4ccc(Cl)cc4)o3)nc2C#N)cc1	?	-30*	-17%	4%	12%
CCCC(=O)c1ccc(OC(=O)c2c(-c3ccccc3Cl)noc2C)cc1	?	-35*	4%	3%	-12%
Cc1ccc2c(c1)C(=O)C(=O)N2Cc1ccc(OC(C)C)cc1	i	-38*	?	?	-10%
Cc1noc(C)c1-c1cc2c(cc(-c3ccccc3)n2C)c(-c2cccnc2)n1	i	-14	-10%[87.6 µM]	-19%[87.6 µM]	.
O=C(Nc1noc2ccccc12)c1c(F)cccc1F	i	-31*	?	2%	?
COc1ccc(NC(=O)N2CCN(c3ccc(Cl)cc3)CC2)cc1OC	i	.	.	.	.
CN1CCCC2(C1)CN(Cc1cccnc1)c1ccc(C(=O)Nc3ccc(F)cc3)cc12 (stereo not drawn)	i	-4	0%[87.6 µM]	0%[87.6 µM]	.
